The source of these data is PubChem BioAssay (NCI).

Assay [1] can be described thus: NCI Yeast Anticancer Drug Screen. Data for the rad50 strain (AID 155).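 Also: 0% = growth of vehicle-only cultures of the same strain.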 The following applies: S. cerevisiae rad50 strain growth inhibition; at 50.0 µM; active compounds read high. Summed up: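 Inhibition values express reduced yeast growth in compound-treated cultures relative to vehicle-treated controls.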
Assay [2] in a line: NCI Yeast Anticancer Drug Screen. Data for the mec2-1 strain (AID 157). The conditions noted are these: S. cerevisiae mec2-1 strain, at 50.0 µM, active compounds read high. Summed up: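 Compounds were applied to mec2-1 yeast cells. Their growth was then compared with that of vehicle-treated cultures to give growth inhibition.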
Assay [3] can be described thus: NCI Yeast Anticancer Drug Screen. Data for the sgs1 mgt1 strain (AID 161).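 Also: 0% = growth of cultures given vehicle only.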 The following applies: S. cerevisiae sgs1 mgt1 strain, at 50.0 µM, active compounds read high. A digest of the protocol:
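This yeast growth screen uses a strain with defined DNA-repair lesions; compound-treated growth is compared with vehicle-treated growth.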

Assay [4] can be described thus: NCI Yeast Anticancer Drug Screen. Data for the cln2 rad14 strain (AID 165).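 Also: 0% = growth equal to vehicle treated cultures.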 The conditions noted are these: S. cerevisiae cln2 rad14 strain, at 50.0 µM, active compounds read high. A digest of the protocol: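 Strain: cln2 rad14 yeast, altered in cell cycle control and DNA damage repair. Read-out: growth inhibition vs vehicle.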
A short description of assay [5]: NCI Yeast Anticancer Drug Screen. Data for the bub3 strain (AID 167). The conditions noted are these: S. cerevisiae bub3 mutant strain, at 50.0 µM, active compounds read high. A digest of the protocol:
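Steps: expose the mutant yeast strain to compound; grow alongside vehicle-treated cultures; measure growth; express inhibition against the vehicle cultures.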

A short description of assay [6]: NCI Yeast Anticancer Drug Screen. Data for the mlh1 rad18 strain (AID 175). The following applies: S. cerevisiae mlh1 rad18 strain growth inhibition; at 50.0 µM; active compounds read high. Summed up: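 A repair-deficient yeast strain is exposed to test compound, and growth is scored relative to vehicle-treated controls.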

The structures appear in SMILES notation. About 79,000 compounds went through this panel and 15% of them were active in at least one assay; those are over-represented in the sample as a whole. A number with no mark means an inactive call. The source made the active and inactive calls. Rule as the data show it: active = growth inhibition above about 70%; inactive = the rest.

On to `CCOC(=O)c1ccc(N(N=O)C(C)C)cc1`, for which the growth inhibition in assay [1] was 5.3%; in assay [2], 5.15%; in assay [3], 9.6%; in assay [4] it was -16%; in assay [5], 1.25%; in assay [6], 5.15%.
Consider `Cc1cc[c]([Sb]2([c]3ccc(C)cc3)([c]3ccc(C)cc3)[NH]c3cc(C(c4ccccc4)(c4ccccc4)c4ccccc4)cc(C(C)(C)C)c3[O]2)cc1`, for which the growth inhibition in assay [1] is -1.65%; in assay [2], 14.3%; in assay [3] it was 5.15%; in assay [4], -23.6%; in assay [5], -1.25%; in assay [6], 11.1%.
On to `CCCOc1ccc(OCC(=O)c2ccccc2)cc1`, for which the growth inhibition is -23.9% in assay [1]; -32.5% in assay [2]; 25.8% in assay [3]; 5.3% in assay [4]; 61.5% in assay [5]; 8% in assay [6].
Regarding `O=C(NCSC1=NCCS1)NCSC1=NCCS1`, the growth inhibition was -7.05% in assay [1]; -20.4% in assay [2]; 6.85% in assay [3]; 16.5% in assay [4]; 2.85% in assay [5]; -14.8% in assay [6].
Take `CCOC(=O)c1c[nH]c2cc3c(cc2c1=O)CCS3`: the growth inhibition in assay [1] is -27.4%; in assay [2], -57%; in assay [3], -1.45%; in assay [4], 3.95%; in assay [5], 9%; in assay [6] it was -7.35%.
`CC1=CCCC(C)(C)C1/C=C/C(=O)O` (stereo unspecified): the growth inhibition was 8.45% in assay [1]; -7.35% in assay [2]; -8.75% in assay [3]; -36.3% in assay [4]; -18.1% in assay [5]; -9.2% in assay [6].
Consider `C=CCNC(=S)/N=C/C(C(=O)Nc1ccccc1)=C(/C)O`, for which the growth inhibition is -55.6% in assay [1]; -18.1% in assay [2]; -41.2% in assay [3]; -27.2% in assay [4]; -50.9% in assay [5]; -20.6% in assay [6].
In the case of `C=CCOC(=O)OC(C)C(=O)OCC=C` (stereo unspecified), the growth inhibition in assay [1] is 27%; in assay [2], 13.1%; in assay [3], 15.4%; in assay [4], 7.55%; in assay [5], -2.25%; in assay [6], -2.5%.
With `CCOc1ccccc1NC(=S)NC(=O)CCc1ccccc1`, the growth inhibition in assay [1] was -12.9%; in assay [2], 14.2%; in assay [3], 41.9%; in assay [4] it was -35%; in assay [5], 31.6%; in assay [6] it was 21.8%.
Take `CC(C)(C)C(N)=O`: the growth inhibition was 2.4% in assay [1]; -1.25% in assay [2]; 4.35% in assay [3]; -3.9% in assay [4]; -7.25% in assay [5]; -1.25% in assay [6].
`O=C(O)c1cnc2cccc([N+](=O)[O-])c2c1`: the growth inhibition in assay [1] was 2.5%; in assay [2], 10.7%; in assay [3] it was 0.2%; in assay [4], -50.5%; in assay [5] it was -22.2%; in assay [6], 11.4%.
For `CCC/C=C/c1cc2c(cc1O)CC[C@@H]1[C@@H]2CC[C@]2(C)[C@@H](O)CC[C@@H]12`, the growth inhibition in assay [1] was 19.2%; in assay [2] it was 16.4%; in assay [3], 45.6%; in assay [4], 35.4%; in assay [5], 41.3%; in assay [6], 23.9%.
Regarding `COc1cc2c(c3c1/c(=N\N=c1/c4ccccc4n(C)c4c5c(cc(OC)c14)OC(C)(C)C=C5)c1ccccc1n3C)C=CC(C)(C)O2`, the growth inhibition in assay [1] was 70% (active); in assay [2] it was 13.6%; in assay [3], 64.5%; in assay [4], 48%; in assay [5] it was 36.9%; in assay [6], 27.4%.
Regarding `CC(C)(CN1C(=O)C(Cl)=C(Cl)C1=O)CN1C(=O)C(Cl)=C(Cl)C1=O`, the growth inhibition in assay [1] was 1.7%; in assay [2], -5.6%; in assay [3] it was 6.3%; in assay [4], -20.8%; in assay [5] it was -5.8%; in assay [6], 9.2%.
As to `O=C(O)/C(Br)=C(\Br)c1ccccc1`, the growth inhibition in assay [1] was 23.9%; in assay [2], 15.8%; in assay [3], 14.6%; in assay [4], 14.4%; in assay [5], 1.55%; in assay [6], 12.5%.
In the case of `CC(=O)OCc1ccc(Cl)cc1Cl`, the growth inhibition in assay [1] was 3.65%; in assay [2], -2.9%; in assay [3], 7.25%; in assay [4] it was 7.4%; in assay [5], -33.4%; in assay [6], -12.2%.
Consider `CCOC(=O)COc1ccc(Cc2ccc3c(c2)OCO3)cc1C`, for which the growth inhibition in assay [1] is -0.7%; in assay [2], 3.1%; in assay [3] it was -2.45%; in assay [4], -6.05%; in assay [5], 16.2%; in assay [6], 0.9%.
For `CC[C@]1(O)C(=O)OCc2c1cc1n(c2=O)Cc2cc3c(N)cccc3nc2-1`, the growth inhibition was 16.1% in assay [1]; 14% in assay [2]; 9.75% in assay [3]; -0.25% in assay [4]; 14.2% in assay [5]; 45% in assay [6].
On to `CCCCCCCCCC(O)CCCC(O)C(O)CCCCCCC(=O)O` (stereo unspecified), for which the growth inhibition is 13.1% in assay [1]; 15% in assay [2]; 22.7% in assay [3]; 17.5% in assay [4]; -3.05% in assay [5]; 37.6% in assay [6].
As to `COc1cc(/C=C/C(=O)NCCc2c[nH]c3ccc(O)cc23)ccc1O`, the growth inhibition is -9.25% in assay [1]; -0.75% in assay [2]; 9.3% in assay [3]; 11.8% in assay [4]; 3.15% in assay [5]; 6.75% in assay [6].
For the molecule `COc1ccc2nc(-c3ccccc3)cc(N=[N+]=[N-])c2c1`, the growth inhibition was 1.9% in assay [1]; -0.85% in assay [2]; -12.7% in assay [3]; -5.35% in assay [4]; -23.1% in assay [5]; -12% in assay [6].
